The values below come from PubChem BioAssay (NCATS).

The structures appear in SMILES notation. Results filed as inconclusive are left out. Values without a mark were called inactive. Calls of active or inactive are those of the source. Calls come from the whole dose curve; as a rule, active = well fitted inhibition curve with a large enough effect; inconclusive = small, poorly fitted or top-dose-only effect; inactive = flat fitted curve, though single readings scatter.
% is set by controls: 0 for no effect and ±100 for the full control effect; potency is the fitted concentration of half-maximal effect.

In the first assay the test system is UISO. Nature of the assay: qHTS assay to identify novel small-molecules to repurpose for Merkel cell carcinoma treatment (AID 1296009). Note: nearly all actives have a fitted effect of over 60% in size. The conditions noted are these: MCC and control cell lines, CellTiter-Glo viability, 72 h; series mostly up to 46 µM; activity change, negative = cytotoxicity: at the top concentration. In outline: (§1)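 qHTS format: cells treated with library compounds in DMSO across 8 (NPC) or 11 (MIPE) concentrations. Readout after 72 hr at 37 degree celsius was CellTiter-Glo luminescence.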
As to `CC(=O)c1ccc2c(c1)N(CCCN(C)C)c1ccccc1S2`, the “activity change, negative = cytotoxicity” value was -18%.
As for `CC1(C)CO[C@@H](CC(=O)O)CN1`, the “activity change, negative = cytotoxicity” value was 9.96%.
Regarding `C[C@H](N)[C@H](O)c1cccc(O)c1`, the “activity change, negative = cytotoxicity” value was 23.2%.
In the case of `Cc1cc(O)cc2c1O[C@](C)(CCC[C@H](C)CCC[C@H](C)CCCC(C)C)CC2`, the “activity change, negative = cytotoxicity” value was -4.73%.
For `CC(=O)NC(Cc1ccccc1)C(=O)O` (stereo not given), the “activity change, negative = cytotoxicity” value was -6.73%.
For the compound `CNCC(O)c1ccc(O)c(O)c1` (stereo not given), the Potency was 16.8 µM (active).
With `CC[C@@]1(c2ccccc2)NC(=O)N(C)C1=O`, the “activity change, negative = cytotoxicity” value was 8.58%.

Another assay deals with WaGa. The description is as above. The conditions noted are these: MCC and control cell lines, CellTiter-Glo viability, 72 h; series mostly up to 46 µM; activity change, negative = cytotoxicity: at the top concentration. In a few lines: as §1
In the case of `NC(=O)NC(=O)Cc1ccccc1`, the “activity change, negative = cytotoxicity” value is 8.54%.
On the same count and under the same terms, the result for `NC(=O)NNc1ccccc1` reads 0.0722%.
Consider `N[C@H](C(=O)O)c1ccc(O)cc1`, for which the “activity change, negative = cytotoxicity” value is 11.3% [at 16.1 µM].
Same read-out and setting: under `Nc1ccc(S(=O)(=O)NC(=O)c2ccccc2)cc1` stands 2.93%.
As for `CCN(CC)CCNC(=O)c1c(C)[nH]c(/C=C2\C(=O)Nc3ccc(F)cc32)c1C`, the Potency is 11.9 µM (active).
For `N[C@H]1C(O)O[C@H](CO)[C@@H](O)[C@@H]1O` (stereo not given in full), the “activity change, negative = cytotoxicity” value is 3.4%.
Turning to `O=S(=O)(O)NC1CCCCC1`, the “activity change, negative = cytotoxicity” value was 12.8%.
As for `OC[C@H]1O[C@@H](O[C@@H]2[C@@H](CO)O[C@](O)(CO)[C@H]2O)[C@H](O)[C@@H](O)[C@H]1O`, the “activity change, negative = cytotoxicity” value was -0.851%.
For the compound `CNCCC(Oc1ccc(C(F)(F)F)cc1)c1ccccc1` (stereo not given), the Potency was 21.1 µM (active).
As for `CN(C)CCCO[C@@H]1[C@H]2OC(C)(C)O[C@H]2O[C@@H]1C(O)CO` (stereo not given in full), the “activity change, negative = cytotoxicity” value is 14.1%.
For `C[C@@H]1CC[C@@]2(OC1)O[C@H]1C[C@H]3[C@@H]4CC[C@H]5C[C@@H](O)CC[C@]5(C)[C@H]4CC(=O)[C@]3(C)[C@H]1[C@@H]2C`, the activity change, negative = cytotoxicity was 17.9% [at 4.84 µM].
With `CSc1ccc2c(c1)N(CCC1CCCCN1C)c1ccccc1S2` (stereo not given), the Potency is 23.7 µM (active).
As for `C[C@H]1O[C@@H](n2cc(F)c(=O)[nH]c2=O)[C@H](O)[C@@H]1O`, the “activity change, negative = cytotoxicity” value is -25.1%.
For `O=S(=O)(O)c1cc(I)c(O)c2ncccc12`, the “activity change, negative = cytotoxicity” value is 3.64%.
Same read-out and setting: under `CC1(C)OC(=O)NC1=O` stands 3.24%; under `CCCCCCCCCCCCCCCCCCOCC(O)CO` (stereo not given), 16.6%; under `CC(=O)CCC(=O)O`, 7.63%.
As for `C=CCn1c(=O)n([C@@H]2O[C@H](CO)[C@@H](O)[C@H]2O)c2nc(N)[nH]c(=O)c21`, the “activity change, negative = cytotoxicity” value was 1.83%.
Consider `CC(=O)c1ccc2c(c1)N(CCCN(C)C)c1ccccc1S2`, for which the Potency was 26.6 µM (active).
On to `CC1(C)CO[C@@H](CC(=O)O)CN1`, for which the “activity change, negative = cytotoxicity” value is 17.1%.
`COc1ccc2cc1Oc1ccc(cc1)C[C@H]1c3c(cc4c(c3Oc3cc5c(cc3OC)CCN(C)[C@@H]5C2)OCO4)CCN1C`: the Potency was 18.8 µM (active).
Still for that read-out and setting: under `CN(C)CCCN1c2ccccc2Sc2ccc(Cl)cc21` stands 26.6 µM (active).
For the compound `C[C@H](N)[C@H](O)c1cccc(O)c1`, the “activity change, negative = cytotoxicity” value was 10.2%.
Turning to `Cc1cc(O)cc2c1O[C@](C)(CCC[C@H](C)CCC[C@H](C)CCCC(C)C)CC2`, the “activity change, negative = cytotoxicity” value is 7.71%.
For the compound `CCN(CC)CCCC(C)Nc1c2ccc(Cl)cc2nc2ccc(OC)cc12` (stereo not given), the Potency is 26.6 µM (active).
With `CCCCN(CCCC)CC(O)c1cc(Cl)cc2c1-c1ccc(Cl)cc1/C2=C/c1ccc(Cl)cc1` (stereo not given), the “activity change, negative = cytotoxicity” value is -14.5%.
For the compound `CC(=O)NC(Cc1ccccc1)C(=O)O` (stereo not given), the “activity change, negative = cytotoxicity” value is -17.4%.
Turning to `CC[C@@]1(c2ccccc2)NC(=O)N(C)C1=O`, the “activity change, negative = cytotoxicity” value is 8.26%.
